The supplement of paper PMC13380429

Test system: Vero E6 infected with SARS-CoV-2
Test: inhibition of SARS-CoV-2 cytopathic effect; higher = more antiviral protection, active = above 15
Details: 48 h

Measured: inhibition of SARS-CoV-2 cytopathic effect

CCCCCCCCCCCCCCC[C@@H](O)[C@@H](N)CO [safingol]
inactive: 1 nM 3.01% | 8.33 nM 0.67% | 100 nM 1.42% | 833.33 nM 2.02% | 10000 nM -4.84%

O=C1CCC[C@@H]2[C@H]3CCCN4CCC[C@@H](CN12)[C@@H]34 [matrine]
inactive: 1 nM -2.75% | 8.33 nM -0.7% | 100 nM -1.73% | 833.33 nM -0.8% | 10000 nM -2.2%

CC(C)(N)C(=O)N[C@H](COCc1ccccc1)C(=O)N1CCC2(CC1)CN(S(C)(=O)=O)c1ccccc12 [ibutamoren]
inactive: 1 nM 1.85% | 8.33 nM 2.84% | 100 nM 0.93% | 833.33 nM 4.99% | 10000 nM 2.99%

O=C(O)CCCC[C@@H]1SC[C@@H]2NC(=O)N[C@@H]21 [biotin]
inactive: 1 nM 1.38% | 8.33 nM 1.22% | 100 nM -1.51% | 833.33 nM 0.93% | 10000 nM 1.95%

CC(C)c1cccc2c(-c3ccccc3)cc(-c3ccc(-c4ccc(C(=O)O)cc4)[nH]3)nc12
inactive: 1 nM 5.04% | 8.33 nM 4.89% | 100 nM 3.09% | 833.33 nM 5.27% | 10000 nM 3.56%

COc1ccc(/C=C\c2cc(OC)c(OC)c(OC)c2)cc1OP(=O)(O)O [fosbretabulin]
inactive: 1 nM 0.43% | 8.33 nM 0.77% | 100 nM -1.34% | 833.33 nM -0.84% | 10000 nM -0.38%

O=C(O)c1nc(=O)[nH]c(=O)[nH]1 [oxonic-acid]
inactive: 1 nM -6.02% | 8.33 nM -2.79% | 100 nM 1.25% | 833.33 nM 0.64% | 10000 nM -0.52%

CCCCCCCCCCCCCCCCCC(=O)OCC(O)CO (stereo not given) [monostearin]
inactive: 1 nM 3.45% | 8.33 nM 0.27% | 100 nM 0.45% | 833.33 nM 0.48% | 10000 nM -0.08%

Cc1c(Cl)c(C)[n+]([O-])c(Cl)c1-c1noc(-c2cc(O)c(O)c([N+](=O)[O-])c2)n1 [opicapone]
inactive: 1 nM 2.55% | 8.33 nM 1.95% | 100 nM 0.21% | 833.33 nM 0.43% | 10000 nM -1.39%

Cc1cc(C)cc(C(=O)O[C@H]2C[C@H]3CC[C@@H](C2)N3C)c1 [tropanyl-3,5-dimethylbenzoate]
inactive: 1 nM -1.37% | 8.33 nM 1.19% | 100 nM 2.71% | 833.33 nM -1.34% | 10000 nM 1%

CC(C)CN(C[C@@H](O)[C@H](Cc1ccccc1)NC(=O)O[C@H]1CO[C@H]2OCC[C@H]21)S(=O)(=O)c1ccc(N)cc1 [darunavir]
inactive: 1 nM -2.41% | 8.33 nM -2.86% | 100 nM -0.7% | 833.33 nM 0.44% | 10000 nM -1.15%

CCOc1ccc2nc3cc(N)ccc3c(N)c2c1 [ethacridine-lactate-monohydrate]
inactive: 1 nM -0.84% | 8.33 nM 0.62% | 100 nM 0.77% | 833.33 nM -1.28% | 10000 nM 0.22%

CO/N=C1\C[C@]2(C[C@@H]3C[C@@H](C/C=C(\C)C[C@@H](C)/C=C/C=C4\CO[C@@H]5[C@H](O)C(C)=C[C@@H](C(=O)O3)[C@]45O)O2)O[C@H](/C(C)=C/C(C)C)[C@H]1C [moxidectin]
inactive: 1 nM -5.37% | 8.33 nM -7.08% | 100 nM -3.57% | 833.33 nM -4.07% | 10000 nM 2.53%

C/C=C(/C)C(=O)O[C@H]1C(C)=C[C@]23C(=O)[C@@H](C=C(CO)[C@@H](O)[C@]12O)[C@H]1[C@@H](C[C@H]3C)C1(C)C [ingenol-mebutate]
inactive: 1 nM -1.66% | 8.33 nM -1.76% | 100 nM -8.12% | 833.33 nM -7.76% | 10000 nM -8.66%

N[C@@H](CSS(=O)(=O)O)C(=O)O [S-sulfo-L-cysteine]
inactive: 1 nM -0.33% | 8.33 nM 1.82% | 100 nM -0.09% | 833.33 nM 1.93% | 10000 nM 0.23%

Cc1ccc(NC2=CC(=O)c3sc(C)nc3C2=O)cc1 [ryuvidine]
inactive: 1 nM 1.42% | 8.33 nM 4.18% | 100 nM 4.56% | 833.33 nM 6.56% | 10000 nM -20.4%

CC(C)(C)c1ccc(CN2CCN(C(c3ccccc3)c3ccc(Cl)cc3)CC2)cc1 (stereo not given) [buclizine]
inactive: 1 nM -1.54% | 8.33 nM -0.87% | 100 nM 0.71% | 833.33 nM 0.45% | 10000 nM 2.38%
